Among the data in PubChem BioAssay AID819 (Columbia University Molecular Screening Center, 2007) are activation values, retold here.

The campaign covered roughly 94,000 compounds. About 280 (0.3%) were called active. Many of the other results were omitted from the sample, so actives are more common in it than they were. A number with no mark means an inactive call.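 How the source made its calls: active means activation above 40%, about the mean plus 3 SD, also judged a hit on visual image review; inconclusive means activation above 40% but not a hit on visual review; inactive means activation not above 40% and no visual hit.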

A short description of the test: enhancers of NFkB p65 translocation in HUVEC – imaging, IL-1B stimulus, high-content imaging, primary screen (AID 819).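 Further: percent activation is computed from the nuclear over cytoplasmic p65 intensity ratio.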 Conditions: HUVEC IL-1B NFkB p65 nuclear translocation imaging; at 2 µM; stronger effect = higher value.
For the molecule `Cc1ccccc1OC/C(O)=C(\C#N)c1nc2ccccc2[nH]1`, the activation is -7.29%.

Consider `O=C(Cn1cncn1)N/N=C/c1c2ccccc2cc2ccccc12`, for which the activation was -10.3%.

Take `CCOC(=O)CSc1ncc(-c2cccc(Cl)c2)cn1`: the activation is 4.13%.

Regarding `O=c1c2ccccc2nc2n1C(CSc1ccc(Cl)cc1)CN2` (stereo unspecified), the activation was -5.53%.

As for `CCN1CCN(Cc2nc3c(c(=O)n(C)c(=O)n3C)n2CC(=O)c2ccccc2)CC1`, the activation is 21.5%.

As for `CC(Oc1ccc(-c2ccccc2)c(F)c1)c1ccn(S(=O)(=O)c2cccc3ccccc23)n1` (stereo unspecified), the activation is -9.3%.

Turning to `CCOc1ccc(-c2c(C)n([O-])c3c([n+]2=O)CCCC3)cc1`, the activation was 0.86%.

As to `COc1ccc(C(=O)n2nc(-c3ccc(Cl)cc3)nc2N)cc1OC`, the activation was 41.4% (active).

As to `COc1ccc(C(=O)n2nc(-c3ccc(C)cc3)nc2N)cc1OC`, the activation is -6.6%.

`COC(=O)CSc1nnc(-c2cccnc2)o1`: the activation is -7.95%.

Take `CC1=NC2(CCCc3c2no[n+]3[O-])N(O)C1(C)C` (stereo unspecified): the activation was 168% (active).

Regarding `CCCC1NC(=O)NC(C)=C1C(=O)OCC` (stereo unspecified), the activation is -16.9%.

Turning to `COc1ccccc1NC(=O)[C@H](COCc1ccccc1)NC(=O)OC(C)(C)C`, the activation was 8.44%.

Consider `CCOC1CS(=O)(=O)CC1OCC` (stereo unspecified), for which the activation was 12.8%.

For the molecule `CCC(C)n1c(-c2cc(OC)c(OC)c(OC)c2)nc2nc3ccccc3nc21` (stereo unspecified), the activation is 6.63%.

Turning to `CCN(CC)c1nc(-c2ccccc2)cc(C(F)(F)F)c1C#N`, the activation was 1.7%.

For `COC(=O)c1c(NC(=O)c2cccs2)sc2c1CCCC2`, the activation is -38.1%.

For the molecule `Nc1ccc(-c2sc(N)nc2-c2ccccc2)cc1`, the activation was -1.63%.

As for `Cc1cc(C)n(-c2c(F)c(F)c(COC(=O)c3ccccc3)c(F)c2F)n1`, the activation was 17.9%.

For `CC(C)NC(=O)NC(=O)COC(=O)c1ccc(NC(=O)CC#N)cc1`, the activation is 5.58%.

As to `CCn1c(Cc2cccs2)nnc1SCC(=O)c1ccc(C)cc1`, the activation is 8.94%.

Regarding `C/C=C/C(=O)Nc1nnc(C(C)C)s1`, the activation is 11.2%.

For the molecule `CS(=O)(=O)N(CC(=O)Nc1ccc(F)cc1F)c1cccc([N+](=O)[O-])c1`, the activation is 2.79%.

Regarding `CCOC(=O)c1c(NC(=O)CSc2nnc(C)c(=O)[nH]2)sc2c1CCC2`, the activation is -7.67%.

`CN1CC(c2ccccc2)C2(COc3ccccc3C2=O)C12C(=O)Nc1ccccc12` (stereo unspecified): the activation is 0.22%.

In the case of `O=C(OCc1cn(-c2ccc(Cl)c(Cl)c2)nn1)c1ccccc1Cl`, the activation is 12.2%.
